Consider 40 compounds from PubChem BioAssay (NCATS).

Records with an inconclusive call do not appear. A number with no mark means an inactive call. Active and inactive are the calls of the source. The call rests on the fitted dose curve; in most records, active means well fitted cell-killing curve with a large enough effect; inconclusive means small, poorly fitted or top-dose-only effect, or effect the other way; inactive means no such curve, though single readings can be large or run the other way.
Potency means the concentration at half of the fitted maximal effect.

The experiment can be described thus: Quantitative High-Throughput drug screen in 47 multiple myeloma cell lines against the NCATS MIPE library collection: Karpas417_ECACC cell viability assay (AID 1918961). To be noted: Karpas417 myeloma viability, CellTiter-Glo ATP luminescence, 48 h; viability (% of DMSO): at 45.8 µM (top of the series). From the text: PI: Beverly A. Mock Ph.D.
Laboratory of Cancer Biology and Genetics,
Center for Cancer Research, National Cancer Institute,
National Institute of Health, Bethesda, Maryland
Drug resistance and disease progression are common in multiple myeloma (MM) patients, underscoring the need for new therapeutic combinations. […] We hypothesized that effective combinations would reduce MYC expression and enhance p16 activity. […] These preclinical data identify potentially useful drug combinations for evaluation in drug-resistant MM and reveal potential mechanisms of combined drug sensitivity.
Described herein is the primary MIPE qHTS used to cherrypick compounds. Validated compounds were then further tested for potential synergistic activiy.
[1] Peat TJ, Gaikwad SM, Dubois W, Gyabaah-Kessie N, Zhang S, Gorjifard S, Phyo Z, Andres M, Hughitt VK, Simpson RM, Miller MA, Girvin AT, Taylor A, Williams D, D'Antonio N, Zhang Y, Rajagopalan A, Flietner E, Wilson K, Zhang X, Shinn P, Klumpp-Thomas C, McKnight C, Itkin Z, Chen L, Kazandijian D, Zhang J, Michalowski AM, Simmons JK, Keats J, Thomas CJ, Mock BA. Drug combinations identified by high-throughput screening promote cell cycle transition and upregulate Smad pathways in myeloma. Cancer Lett. 2023 Aug 1;568:216284. doi: 10.1016/j.canlet.2023.216284. Epub 2023 Jun 24. PMID: 37356470; PMCID: PMC10408729.
SEQUENCE No. (e.g., 1, 2, 3, etc.); […] (e.g., Cells, Incubation, Reagent, etc.); VALUE and DESCRIPTION.
1; Cells; 5 uL; white, solid bottom 1536-well Greiner assay plate.
2; Compounds; 23 nL; Kalypsis pin tool (Wako USA) equipped with a 1536-well pin head to transfer to the assay plates.
3; Incubation; 48 hours; 37C incubation.
4; Reagent;5uL; CellTiter Glo (Promega).
5; Detector; 425V; Luminescence; Viewlux PerkinElmer.
NOTES (numbers refer to Sequence numbers above)
1. The cell-based screening methods employed in this study were like those previously published. Briefly, the corresponding myeloma cell lines were screened in 1,536-well plates with 500 cells, 5-uL per well for inhibition of cell viability (assessed by measuring ATP levels with CellTiterGlo).
2. NCATS MIPE 4.0 library of approved and investigational drugs were added using the Kalypsis pin tool. Wells treated with DMSO only for 100% viability and media only wells for 0% viability were used as controls.
3. The assay plates were covered and incubated for 48 hours in a 37C, 5% CO2 incubator with controlled humidity.
4. After 48 hours, CellTilter-GloTM luminescent substrate mix (Promega) reagent was added to the assay plate and plates we incubated for 5 min at room temperature.
5. Signal was measured as median relative luminescence units on a ViewLux (PerkinElmer) multiplate reader.
[1] Heske CM, Davis MI, Baumgart JT, Wilson K, Gormally MV, Chen L, Zhang X, Ceribelli M, Duveau DY, Guha R, Ferrer M, Arnaldez FI, Ji J, Tran HL, Zhang Y, Mendoza A, Helman LJ, Thomas CJ. Matrix Screen Identifies Synergistic Combination of PARP Inhibitors and Nicotinamide Phosphoribosyltransferase (NAMPT) Inhibitors in Ewing Sarcoma. Clin Cancer Res. 2017 Dec 1;23(23):7301-7311. doi: 10.1158/1078-0432.CCR-17-1121. Epub 2017 Sep 12. PMID: 28899971; PMCID: PMC6636827.
Background: Cellular ATP, detected with luciferase, serves as a proxy for viable cell number.
Take `CS(=O)c1ccc(-c2nc(-c3ccc(F)cc3)c(-c3ccncc3)[nH]2)cc1` (stereo not given): the Potency was 3.82 µM (active).

In the case of `O=C1C(Cl)=C(NCCN2CCOCC2)C(=O)c2ncccc21`, the Potency is 3.32 µM (active).

In the case of `O=c1c(O)c(-c2ccc(O)cc2)oc2cc(O)cc(O)c12`, the Potency is 16.6 µM (active).

Turning to `C[C@@H]1CCN(C(=O)CC#N)C[C@H]1N(C)c1ncnc2[nH]ccc12`, the “viability (% of DMSO)” value was 147%.

Regarding `CC[C@]1(O)C[C@@H]2CN(CCc3c([nH]c4ccccc34)[C@@](C(=O)OC)(c3cc4c(cc3OC)N(C=O)[C@@H]3C45CCN4CC=C[C@](CC)([C@H]45)[C@@H](OC(C)=O)[C@]3(O)C(=O)OC)C2)C1` (stereo not given in full), the “viability (% of DMSO)” value is 214%.

On to `Cc1ccc(C(C)(O)c2nc3ccccc3s2)c(C)c1` (stereo not given), for which the “viability (% of DMSO)” value is 144%.

As to `CC=C(C)C(=O)O[C@H]1C(C)=C[C@]23C(=O)[C@@H](C=C(CO)[C@@H](O)[C@]12O)[C@H]1[C@@H](C[C@H]3C)C1(C)C`, the Potency is 0.209 µM (active).

Take `CC(=NNC(=S)N1CCC1)c1ccccn1`: the “viability (% of DMSO)” value is 5.95%.

In the case of `CC1(C)S[C@H]2[C@H](NC(=O)[C@@H](N)c3ccc(O)cc3)C(=O)N2[C@@H]1C(=O)O`, the Potency was 1.66 µM (active).

`Clc1ccc(C(c2ccc(Cl)cc2)n2cc[n+](CC(OCc3ccc(Cl)cc3Cl)c3ccc(Cl)cc3Cl)c2)cc1` (stereo not given): the Potency was 8.33 µM (active).

For `CCS(=O)(=O)N1CC(CC#N)(n2cc(-c3ncnc4[nH]ccc34)cn2)C1`, the Potency was 0.105 µM (active).

`C[C@]12CC[C@@H]3c4ccc(O)cc4CC[C@H]3[C@H]1C[C@@H](O)[C@H]2O`: the “viability (% of DMSO)” value was 84.2%.

Regarding `OC[C@H]1O[C@@H](n2cnc3c2NC=NC[C@@H]3O)C[C@H]1O`, the “viability (% of DMSO)” value was 132%.

`O=C1c2ccccc2-[n+]2ccc3c([nH]c4ccccc43)c21`: the Potency is 8.33 µM (active).

Turning to `Cc1[nH]c(C=C2C(=O)Nc3ccc(S(=O)(=O)Cc4c(Cl)cccc4Cl)cc32)c(C)c1C(=O)N1CCC[C@H]1CN1CCCC1`, the Potency is 1.48 µM (active).

On to `CON=C(C(=O)N[C@@H]1C(=O)N2C(C(=O)OCOC(=O)C(C)(C)C)=C(C=Cc3scnc3C)CS[C@H]12)c1csc(N)n1`, for which the Potency was 20.9 µM (active).

Consider `CCOC1OC(=O)C[C@H]1NC(=O)[C@@H]1CCCN1C(=O)[C@@H](NC(=O)c1ccc(N)c(Cl)c1)C(C)(C)C` (stereo not given in full), for which the “viability (% of DMSO)” value is 99.2%.

Consider `O=C1NC(=O)C(=Cc2cccc(C(F)(F)F)c2)S1`, for which the Potency was 26.4 µM (active).

Consider `COCCOc1nc(-c2ccc(Cl)c(Cl)c2)n(-c2ccc(NC(=O)CCl)cc2)n1`, for which the Potency is 16.6 µM (active).

With `COc1cc2ncnc(-n3nc(-c4ccccn4)nc3N)c2cc1OC`, the Potency was 0.132 µM (active).

As to `C[N+](C)(C)CC(=O)O`, the “viability (% of DMSO)” value is 96.6%.

`O=c1c(-c2ccc(O)cc2)coc2cc(O)ccc12`: the “viability (% of DMSO)” value is 150%.

Regarding `C=C1C(=O)OC(CCCCCCCC)C1C(=O)O` (stereo not given), the viability (% of DMSO) was 74% (active).

For `O=C1NC(=O)C(=Cc2ccc(-c3ccc(F)cc3)o2)S1`, the Potency was 1.66 µM (active).

In the case of `Cc1c(O)cccc1C(=O)N[C@@H](CSc1ccccc1)[C@H](O)CN1C[C@H]2CCCC[C@@H]2C[C@@H]1C(=O)NC(C)(C)C`, the Potency is 14.8 µM (active).

Consider `O=C(Nc1ccccc1Br)N[C@@H]1CCN(c2ccc(C(F)(F)F)cn2)C1`, for which the “viability (% of DMSO)” value is 183%.

With `Cc1ccn(-c2ccc(-c3ncco3)cc2)c(=O)c1-c1ccc2nc(N)ncc2c1`, the Potency was 5.26 µM (active).

On to `NC(=O)c1ccc2nc(-c3ccc(Oc4ccc(Cl)cc4)cc3)[nH]c2c1`, for which the Potency is 0.187 µM (active).

In the case of `CC(C)C(C)C=CC(C)C1CCC2C3=CC=C4CC(O)CCC4(C)C3CCC21C` (stereo not given), the “viability (% of DMSO)” value is 119%.

`CC(C)C(=O)Oc1ccc(CO)cc1[C@H](CCN(C(C)C)C(C)C)c1ccccc1`: the “viability (% of DMSO)” value is 160%.

In the case of `NC1CCC(Nc2nc(Nc3ccc(C(=O)N4CCCCC4)cc3)c3ncn(-c4cccc(F)c4)c3n2)CC1` (stereo not given), the “viability (% of DMSO)” value is 135%.

On to `CC(C)=CC[C@@H](O)C1=CC(=O)c2c(O)ccc(O)c2C1=O`, for which the Potency is 1.18 µM (active).

For the compound `CN(C)Cc1ccc(-c2nc3cccc4c3n2CCNC4=O)cc1`, the Potency is 14.8 µM (active).

Consider `Cc1cnc(C(=O)O)c[n+]1[O-]`, for which the “viability (% of DMSO)” value is 122%.

As for `COc1cc(NC(=O)c2ccc(-c3ccc(Cl)cc3)o2)cc(OC)c1`, the Potency was 2.96 µM (active).

In the case of `COc1cc(O)c2c(c1)C(=O)c1cc(C)cc(O)c1C2=O`, the “viability (% of DMSO)” value is 115% [at 23.2 µM].

`Nc1ncnc2c1ncn2[C@@H]1O[C@@H](CO)[C@H](O)[C@H]1O`: the “viability (% of DMSO)” value was 124%.

Turning to `COc1cc2ncnc(Nc3ccc(F)c(Cl)c3)c2cc1OCCCN1CCOCC1`, the Potency is 3.4 µM (active).

`CC(=Cc1ccccc1)C=C1SC(=S)N(CC(=O)O)C1=O`: the “viability (% of DMSO)” value was 185%.

In the case of `COc1ccc2c(Oc3ccc(NC(=O)c4c(C)n(CC(C)(C)O)n(-c5ccccc5)c4=O)cc3F)ccnc2c1`, the “viability (% of DMSO)” value is 11.8%.
